Data as given in PubChem BioAssay.
Calls of active or inactive are those of the source.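 The calls were made as follows, unless noted: active = inhibition at or above 50% at 10 µM; inactive = inhibition below 50%.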

Assays:
[1] = inhibitors of TNFa-induced NFkB p65 translocation, primary screen, imaging, HUVEC, MLSMR starter and 10KST1 sets (AID 438;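 active = inhibition above 20% together with a positive visual image hit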;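 also: compound added about 3h40 before a 20 min TNFalpha stimulation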;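 as to inhibition: signal is the nuclear over cytoplasmic p65 intensity ratio per well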); settings: HUVEC TNFa-induced p65 nuclear translocation; cell count: measured here: nuclei count (cytotoxicity indicator), at 2.08 µM; inhibition: at 2 µM, stronger effect = higher value, 0% TNFa-plus-vehicle, 100% no-TNFa wells
[2] = inhibitors of mutant huntingtin aggregation, primary screen, imaging, exon1htt(103Q)mCFP cells, high-content imaging (AID 483;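 active = visual image review flags a hit and inhibition of aggregation exceeds 20%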;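 also: compound exposure lasted 3 days before fixation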;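 as to nuclei count: percent of the per-plate median nuclei count of sample wells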); settings: exon1htt(103Q)mCFP cell line, aggregate imaging, at 2 µM; inhibition of aggregation: stronger effect = higher value; nuclei count: measured here: cell count, toxicity
[3] = inhibitors of E-selectin induction by TNFa, primary screen, imaging, HUVEC, immunofluorescence, MLSMR starter and 10KST1 sets (AID 487;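 active = visually confirmed hit in the image check and inhibition above 20%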;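 as to inhibition: signal is fraction of cell area covered by stained E-selectin grains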;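 as to nuclei count: 100% = median nuclei count of all wells on the same plate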); settings: HUVEC TNFalpha-induced E-selectin immunofluorescence imaging, at 2 µM; inhibition: stronger effect = higher value; nuclei count: measured here: cell number, toxicity
[4] = molecular target: Voltage-gated potassium channel subunit beta-2 (Rattus norvegicus) (UniProt P62483); test: KvBeta enzyme negative modulators, primary screen, biochemical, NADPH fluorescence (AID 622;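 active = fluorescence slope higher than the sample average by over 3 SD, cut at about -0.22 in these data, passing the limit was not always enough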;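 also: slope of raw intensity against log time taken from 70 to 1610 s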); settings: recombinant KvBeta, 4-cyanobenzaldehyde reduction, at 10 µM, stronger effect = higher value
Sequence of Voltage-gated potassium channel subunit beta-2 (Rattus norvegicus) (P62483 whole entry, looked up): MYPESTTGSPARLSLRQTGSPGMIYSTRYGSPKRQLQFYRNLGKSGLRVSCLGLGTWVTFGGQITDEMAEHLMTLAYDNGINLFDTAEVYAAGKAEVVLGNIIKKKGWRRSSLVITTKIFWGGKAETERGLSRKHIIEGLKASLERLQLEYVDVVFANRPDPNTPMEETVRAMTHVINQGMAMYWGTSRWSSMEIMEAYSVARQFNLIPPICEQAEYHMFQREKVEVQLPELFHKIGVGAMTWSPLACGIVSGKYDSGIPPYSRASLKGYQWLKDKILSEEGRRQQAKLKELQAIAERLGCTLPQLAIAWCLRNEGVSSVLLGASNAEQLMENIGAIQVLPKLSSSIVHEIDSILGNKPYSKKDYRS

[5] = molecular target: Voltage-gated potassium channel subunit beta-2 (Rattus norvegicus) (UniProt P62483); test: KvBeta positive modulators, primary screen, biochemical, NADPH fluorescence (AID 623;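 active = NADPH fluorescence slope more negative than the mean of all samples by about 3 SD, 99.7% confidence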;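 also: fluorescence intensity change per second fitted from 20 to 320 s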); settings: Recombinant KvBeta, NADPH fluorescence decrease slope, 10 min; at 10 µM; stronger effect = lower value
[6] = molecular target: Alpha-2C adrenergic receptor (Homo sapiens) (UniProt P18825); test: modulators of alpha2C/GIRK thallium flux, primary screen, cell-based, HEK293 alpha2C/GIRK1/2 (AID 624;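 active = fluorescence slope after compound addition differing from the mean of all screened samples at 99.7% confidence, in either direction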;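 also: slope of fluorescence ratio to pre-addition baseline per second over 15 to 24 s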); settings: thallium flux BTC fluorescence, at 10 µM, actives lie on both sides
Sequence of Alpha-2C adrenergic receptor (Homo sapiens) (P18825 whole entry, looked up): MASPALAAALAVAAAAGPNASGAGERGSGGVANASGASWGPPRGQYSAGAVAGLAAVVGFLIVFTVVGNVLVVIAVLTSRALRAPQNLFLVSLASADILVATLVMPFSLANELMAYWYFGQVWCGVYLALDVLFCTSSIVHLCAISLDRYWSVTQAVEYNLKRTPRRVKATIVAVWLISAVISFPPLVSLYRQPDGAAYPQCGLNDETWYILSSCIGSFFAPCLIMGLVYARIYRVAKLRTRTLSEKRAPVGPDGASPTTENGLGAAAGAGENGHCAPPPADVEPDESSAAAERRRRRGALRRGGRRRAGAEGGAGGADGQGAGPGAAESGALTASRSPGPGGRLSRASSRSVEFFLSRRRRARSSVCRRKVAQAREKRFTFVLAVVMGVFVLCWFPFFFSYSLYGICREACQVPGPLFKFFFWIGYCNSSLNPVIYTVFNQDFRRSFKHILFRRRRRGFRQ

[7] = inhibitors of Sendai virus-induced IRF3 signaling, primary screen, TLR/RLR signaling modifier project, cell-based, Sendai virus stimulus, luciferase, 10K MLSCN set (AID 602276); settings: HEK293 RL24 IRF3 luciferase reporter, at 10 µM, stronger effect = higher value;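 also: firefly luciferase from ISG56 promoter only with Renilla not read in this screen; 0% = Sendai virus plus DMSO and 100% = medium plus DMSO without virus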
[8] = inhibitors of poly I:C-induced TLR3 signaling, primary screen, cell-based, poly I:C stimulus, luciferase, 10K MLSCN set (AID 602277;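 active = inhibition of the reporter signal at or above 50%; inactive = inhibition below 50%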); settings: HEK293-TLR3 RL24 IRF3 luciferase reporter, at 10 µM, stronger effect = higher value

SMILES	cell count [1]	inhibition [1]	inhibition of aggregation [2]	nuclei count [2] [%]	inhibition [3]	nuclei count [3] [%]	fluorescence slope [4]	NADPH fluorescence slope [5]	slope [6]	inhibition [7]	inhibition [8]
CCOc1ccc(-c2cc(C(=O)N3CCN(c4ccccn4)CC3)c3ccccc3n2)cc1	619	7.9% (inactive)	-11.8% (inactive)	86.4	-19.3% (inactive)	111	-0.473 (inactive)	-6.7e-06 (inactive)	0.00673 (inactive)	34% (inactive)	-64.8% (inactive)
Cc1cc(C)nc(SCCS(=O)Cc2ccc(Cl)cc2)n1 (configuration not stated)	306	-3.8% (inactive)	-16.7% (inactive)	108	32.1% (inactive)	95	-0.503 (inactive)	6.2e-06 (inactive)	0.00559 (inactive)	5.96% (inactive)	8.92% (inactive)
CCOC(=O)C1CCCN(Cc2nc(N)nc(Nc3ccc(C)cc3)n2)C1 (configuration not stated)	580	1% (inactive)	-0.6% (inactive)	90.1	-41.3% (inactive)	130	-0.438 (inactive)	-0.000102 (inactive)	0.00446 (inactive)	22.6% (inactive)	17.2% (inactive)
COc1ccc(Br)cc1CNC(=O)C1CCCN(S(C)(=O)=O)C1 (configuration not stated)	949	-7.5% (inactive)	-7.3% (inactive)	114	-129% (inactive)	113	-0.362 (inactive)	-5.7e-05 (inactive)	0.00566 (inactive)	5.73% (inactive)	33.6% (inactive)
Cc1cc(N2CCOCC2)nc2ccc(NC(=O)C3CCC(C)CC3)cc12 (configuration not stated)	434	-2.7% (inactive)	-22.1% (inactive)	127	-132% (inactive)	123	-0.549 (inactive)	1.5e-05 (inactive)	0.00409 (inactive)	-9.82% (inactive)	-31.3% (inactive)
COc1ccc(CCN2CC(O)=C(c3nc4ccccc4c(=O)[nH]3)C2=N)cc1OC	642	-0.8% (inactive)	-7.4% (inactive)	83.2	-35.6% (inactive)	98.6	-0.489 (inactive)	-1e-06 (inactive)	0.00682 (inactive)	2.39% (inactive)	7.15% (inactive)
COC(=O)CN(c1ccc(OC)cc1)S(=O)(=O)c1ccc(OC)c(OC)c1	669	-4.7% (inactive)	-13% (inactive)	106	-81.3% (inactive)	139	-0.463 (inactive)	-0.000101 (inactive)	0.00514 (inactive)	10.6% (inactive)	23.4% (inactive)
O=C(O)c1cccc(NC(=O)C23CC4CC(C2)CC(n2cnc(Cl)n2)(C4)C3)c1	571	-24.4% (inactive)	-15.8% (inactive)	108	-14.3% (inactive)	115	-0.506 (inactive)	-1.2e-05 (inactive)	0.00606 (inactive)	9.34% (inactive)	17.3% (inactive)
Cc1ccc(-c2nnc(N(C)C(=O)c3ccccn3)s2)cn1	500	6.8% (inactive)	-1.4% (inactive)	105	-60.4% (inactive)	97.9	-0.495 (inactive)	-4.7e-05 (inactive)	0.00529 (inactive)	-13% (inactive)	-49% (inactive)
C=CCn1c(SCC2=C(C(=O)OCC)C(C)NC(=O)N2)nnc1C1CCCCC1 (configuration not stated)	468	6% (inactive)	4.5% (inactive)	113	-85.9% (inactive)	121	-0.469 (inactive)	5.7e-05 (inactive)	0.00672 (inactive)	14.6% (inactive)	27.1% (inactive)
CCCn1cc(SCC(N)=O)c2ccccc21	743	-8% (inactive)	-1.3% (inactive)	107	-33.9% (inactive)	113	-0.382 (inactive)	-6.4e-06 (inactive)	0.00614 (inactive)	13.5% (inactive)	27.7% (inactive)
Cc1ccc(N(C(C)C(=O)Nc2ccc(S(=O)(=O)N3CCOCC3)cc2)S(C)(=O)=O)cc1 (configuration not stated)	522	-7.3% (inactive)	23.8% (inactive)	68.3	-0.3% (inactive)	92.3	-0.518 (inactive)	-1.3e-05 (inactive)	0.00486 (inactive)	5.72% (inactive)	10.8% (inactive)
CCN1CCN(Cc2nc3c(c(=O)n(C)c(=O)n3C)n2CC(=O)c2ccccc2)CC1	465	-1.8% (inactive)	-8.6% (inactive)	89.6	-9.3% (inactive)	106	-0.556 (inactive)	-3e-05 (inactive)	0.00683 (inactive)	6.82% (inactive)	38.5% (inactive)
CCCc1nc(NCc2ccncc2)c2nnn(Cc3ccccc3F)c2n1	711	-6.1% (inactive)	-40.7% (inactive)	116	-57% (inactive)	120	-0.507 (inactive)	-0.000136 (inactive)	0.00544 (inactive)	9.12% (inactive)	19.1% (inactive)
Cc1[nH]nc2c1C(=O)CCC2	639	10.7% (inactive)	27.4% (inactive)	96.1	14.9% (inactive)	95.1	-0.366 (inactive)	-3.1e-05 (inactive)	0.00524 (inactive)	-1.33% (inactive)	0.12% (inactive)
CCOC(=O)/C(C#N)=C(/C)c1ccc(OC)cc1	323	-9.6% (inactive)	-28.9% (inactive)	120	-50.1% (inactive)	120	-0.515 (inactive)	-4.3e-06 (inactive)	0.00405 (inactive)	5.07% (inactive)	-13.7% (inactive)
Cc1cc(C)c2c(n1)nn1c(N3CCN(c4cccc(Cl)c4)CC3)cc(C)nc21	458	-7.1% (inactive)	3.7% (inactive)	97.9	-60.1% (inactive)	130	-0.303 (inactive)	1.1e-05 (inactive)	0.00567 (inactive)	9.81% (inactive)	21.4% (inactive)
Cc1cccc(Nc2nc(N)nc(CN3CCC(C(N)=O)CC3)n2)c1C	720	-4.3% (inactive)	-5.8% (inactive)	108	-35% (inactive)	123	-0.628 (inactive)	-2.1e-05 (inactive)	0.0067 (inactive)	-22.9% (inactive)	-60.3% (inactive)
Cc1ccc(S(=O)(=O)N2CCC(C(=O)NCCN3CCCCCC3)CC2)cc1	768	-9.5% (inactive)	-2.1% (inactive)	102	-87.4% (inactive)	110	-0.456 (inactive)	-6.3e-05 (inactive)	0.00469 (inactive)	11.2% (inactive)	32.9% (inactive)
CN(C)c1ccc(/C=C/c2ccncc2)cc1	311	-5.5% (inactive)	22.3% (inactive)	83.5	-76.4% (inactive)	87.8	-0.382 (inactive)	1.7e-05 (inactive)	0.00338 (inactive)	-62.5% (inactive)	-181% (inactive)
O=C(CCc1nc2ccccc2s1)OCC(=O)N1CCN(C(=O)c2ccco2)CC1	641	-7.6% (inactive)	-0.7% (inactive)	100	-126% (inactive)	128	-0.584 (inactive)	-2.7e-05 (inactive)	0.00548 (inactive)	14.9% (inactive)	24.8% (inactive)
CCCOc1ccc(OCCSc2ncccn2)cc1	811	-13% (inactive)	24.7% (inactive)	108	-93.3% (inactive)	108	-0.454 (inactive)	2.1e-05 (inactive)	0.0061 (inactive)	-39.4% (inactive)	-92% (inactive)
Brc1ccc(-c2csc(/N=C/N3CCOCC3)n2)cc1	531	-3.6% (inactive)	-0.1% (inactive)	97.4	13.5% (inactive)	102	-0.521 (inactive)	-8.8e-05 (inactive)	0.00566 (inactive)	-73.1% (inactive)	-171% (inactive)
S=C(c1cccs1)N1CCCC1	708	-25.9% (inactive)	-3.8% (inactive)	105	22.3% (inactive)	100	-0.421 (inactive)	-4e-05 (inactive)	0.00656 (inactive)	-7.06% (inactive)	6.9% (inactive)
O=C(CSc1nnc(-c2ccncc2)n1-c1ccc(F)cc1)NC(=O)NCc1ccco1	537	-13.7% (inactive)	-9.8% (inactive)	100	-65.7% (inactive)	149	-0.46 (inactive)	-0.000317 (inactive)	0.00513 (inactive)	10.1% (inactive)	15.2% (inactive)
COc1ccccc1NC(=O)Cn1nnc(-c2ccccc2NC(=O)c2ccco2)n1	317	6.2% (inactive)	-19% (inactive)	86.5	-29.7% (inactive)	117	-0.408 (inactive)	-1.3e-05 (inactive)	0.00705 (inactive)	16.8% (inactive)	37.7% (inactive)
COc1ccccc1Nc1ccc(C(=O)NC2CCCCC2)cn1	406	1% (inactive)	1.1% (inactive)	108	-13.6% (inactive)	110	-0.39 (inactive)	-5.7e-05 (inactive)	0.00711 (inactive)	-10.5% (inactive)	-22.4% (inactive)
